According to the supplement of paper PMC6607015:
Where a name gives a salt, the structure may show the parent alone.

Each molecule was assayed on HeLa MZ (assay: filipin (cholesterol) integrated intensity within LBPA endosomes, Z-score; higher = more cholesterol in LBPA endosomes). Settings: compound concentration in added solution (µM; 5 µl added to 20 µl cells): 10; 18 h.
Outline: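 The data are Z-scores, normalised in AcuityXpress, of integrated LBPA or filipin intensity in each cell, either whole-cell or restricted to LBPA endosomes. HeLa MZ or A431 cells, 3,500 per well in 20 µl, were seeded onto 5 µl of 10 µM compound solution in duplicate 384-well plates and incubated 18 h. Fixed cells were stained and imaged, with intensities extracted by MetaXpress segmentation.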

Row | Compound | filipin (z-score)
1 | CCN(CC)C(=S)SSC(=S)N(CC)CC [Disulfiram] | -0.407
2 | c1ccc2c(c1)CCCc1cc(NCCN3CCOCC3)nnc1-2 | -0.0973
3 | CC(C)OC(=O)C(C)(C)Oc1ccc(C(=O)c2ccc(Cl)cc2)cc1 [Fenofibrate] | -0.631
4 | CC(C)n1c(/C=C/C(O)CC(O)CC(=O)O)c(-c2ccc(F)cc2)c2ccccc21 (centres undefined) [Fluvastatin sodium salt] | -0.372
5 | CC(=O)N(CC(C)C(=O)O)c1c(I)cc(I)c(N)c1I (centres undefined) [Iocetamic acid] | -0.476
6 | CCOC(=O)[N-]c1c[n+](N2CCOCC2)no1 [Molsidomine] | -0.532
7 | CCn1cc(C(=O)O)c(=O)c2cnc(N3CCNCC3)nc21 [Pipemidic acid] | -0.281
8 | Nc1cc(N2CCCCC2)nc(N)[n+]1[O-] [Minoxidil] | -0.263
9 | COc1cc2ncnc(Nc3ccc(F)c(Cl)c3)c2cc1OCCCN1CCOCC1 [Gefitinib] | 2.83
10 | CS(=O)(=O)c1ccc([C@@H](O)[C@@H](CF)NC(=O)C(Cl)Cl)cc1 [Florfenicol] | -0.651
11 | COc1cc(C)c(/C=C/C(C)=C/C=C/C(C)=C/C(=O)O)c(C)c1C [Acitretin] | -0.258
12 | C=C(NC(=O)C(=C)NC(=O)c1csc(C2=N[C@@H]3c4csc(n4)[C@H]4NC(=O)c5csc(n5)[C@H]([C@](C)(O)[C@@H](C)O)NC(=O)[C@H]5CSC(=N5)/C(=C/C)NC(=O)[C@H]([C@@H](C)O)NC(=O)c5csc(n5)[C@]3(CC2)NC(=O)[C@H](C)NC(=O)C(=C)NC(=O)[C@H](C)NC(=O)[C@H]([C@@H](C)CC)N[C@@H]2C=Cc3c([C@H](C)O)cc(nc3[C@H]2O)C(=O)O[C@@H]4C)n1)C(N)=O [Thiostrepton] | -0.596
13 | C1CCC(C(CC2CCCCN2)C2CCCCC2)CC1 (centres undefined) [Perhexiline maleate] | 2.62
14 | Cc1cc(C(=O)NNCc2ccccc2)no1 [Isocarboxazid] | -0.513
15 | CO[C@H]1/C=C/O[C@@]2(C)Oc3c(C)c(O)c4c(O)c(c(/C=N/N5CCN(C6CCCC6)CC5)c(O)c4c3C2=O)NC(=O)/C(C)=C\C=C\[C@H](C)[C@H](O)[C@@H](C)[C@@H](O)[C@@H](C)[C@H](OC(C)=O)[C@@H]1C [Rifapentine] | -0.486
16 | CN(C)CC/C=C1/c2ccccc2COc2ccc(CC(=O)O)cc21 [Olopatadine hydrochloride] | -0.275
17 | CCc1c2c(nc3ccc(OC(=O)N4CCC(N5CCCCC5)CC4)cc13)-c1cc3c(c(=O)n1C2)COC(=O)[C@]3(O)CC [Irinotecan Hydrochloride] | -0.0232
18 | CCc1cccc(CC)c1NC(=O)CN(CC(=O)O)CC(=O)O [Etifenin] | -0.638
19 | Fc1ccc([C@@H]2CCNC[C@H]2COc2ccc3c(c2)OCO3)cc1 [Paroxetine Hydrochloride] | 2.03
20 | COc1ccc([C@@H]2CC(=O)c3c(O)cc(O[C@@H]4O[C@H](CO[C@@H]5O[C@@H](C)[C@H](O)[C@@H](O)[C@H]5O)[C@@H](O)[C@H](O)[C@H]4O)cc3O2)cc1O [Hesperidin] | -0.68
21 | CC(C)(C)CC(C)(C)c1ccc(OCCOCC[N+](C)(C)Cc2ccccc2)cc1 [Benzethonium chloride] | 0.517
22 | Nc1ccc(S(=O)(=O)NC(=O)c2ccccc2)cc1 [Sulfabenzamide] | -0.401
23 | Cc1ccc(C)c(OCCCC(C)(C)C(=O)O)c1 [Gemfibrozil] | -0.699
24 | CC(=O)CC(c1ccc([N+](=O)[O-])cc1)c1c(O)c2ccccc2oc1=O (centres undefined) [Acenocoumarol] | -0.482
25 | O=C1NCCN1CCN1CCC(c2cn(-c3ccc(F)cc3)c3ccc(Cl)cc23)CC1 [Sertindole] | 2.2
26 | CN[C@H]1CC[C@@H](c2ccc(Cl)c(Cl)c2)c2ccccc21 [Sertraline] | 3.15
27 | CC(NCCC(c1ccccc1)c1ccccc1)c1ccccc1 (centres undefined) [Fendiline hydrochloride] | 2.94
28 | O=C1Cc2cc(CCN3CCN(c4nsc5ccccc45)CC3)c(Cl)cc2N1 [Ziprasidone  Hydrochloride] | 1.31
29 | CCc1ccc(CCOc2ccc(CC3SC(=O)NC3=O)cc2)nc1 (centres undefined) [Pioglitazone] | -0.629
